Compound activity from PubChem BioAssay.
DT40 TDP1 no CPT = qHTS for Inhibitors of human tyrosyl-DNA phosphodiesterase 1 (TDP1): qHTS in cells in absence of CPT; Potency, µM (top dose mostly 46.2 µM), usual class: inhibitors; DT40 Tdp1-/- hTDP1 cells, no CPT, ATP luminescence, 48 h; hit rate 15% among 420,000; also: nearly all actives have a fitted effect of over 55% in size
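Chicken DT40 Tdp1-/- cells stably complemented with human TDP1 were seeded at 400 cells/well with DMSO in place of 20 nM camptothecin. After compound pinning, cells grew at least 48 hr at 37 °C; viability read by CellTiter-Glo luminescence.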
ClpP mod = qHTS Assay for Activators of ClpP. hit rate 1.9% among 340,000. ATP-dependent Clp protease proteolytic subunit (Bacillus subtilis (strain 168)), P80244. Potency, µM (top dose mostly 57.5 µM). purified B. subtilis ClpP, FRET peptide cleavage, 20 min. AID 651965, 2013; active = well fitted falling curve with a large enough effect; inconclusive = small, poorly fitted or top-dose-only effect; inactive = no such curve, though single readings can be large or run the other way; also: the source files actives as falling curves though it sought activators and does not explain the sign; nearly all actives have a fitted effect of over 65% in size
Target sequence (P80244 whole entry, looked up): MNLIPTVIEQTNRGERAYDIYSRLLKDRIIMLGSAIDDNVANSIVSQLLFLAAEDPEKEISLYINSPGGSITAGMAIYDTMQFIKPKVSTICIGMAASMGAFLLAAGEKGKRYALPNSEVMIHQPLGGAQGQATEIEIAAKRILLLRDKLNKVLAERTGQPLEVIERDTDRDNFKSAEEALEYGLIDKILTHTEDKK
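Purified B. subtilis ClpP, 10 microg/mL final in Tris/HCl pH8 with KCl, BSA, glycerol and Tween-20, cleaved an Abz/nitrotyrosine-quenched decapeptide. Fluorescence (ex 320, em 430) was read at 0 and 20 min at room temperature. Delta was normalized to 5.8 microM ADEP and DMSO/no-enzyme controls.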
D3 antag = antagonists of human D3 dopamine receptor | max response, negative = inhibition, % | D3R cells, DiscoveRx beta-arrestin luminescence, antagonist mode; stronger effect = lower value | hit rate 2.5% among 360,000; in the data active = max response below about -50%; inconclusive = no clear call, values can overlap the other calls
Target sequence (P35462 whole entry, looked up): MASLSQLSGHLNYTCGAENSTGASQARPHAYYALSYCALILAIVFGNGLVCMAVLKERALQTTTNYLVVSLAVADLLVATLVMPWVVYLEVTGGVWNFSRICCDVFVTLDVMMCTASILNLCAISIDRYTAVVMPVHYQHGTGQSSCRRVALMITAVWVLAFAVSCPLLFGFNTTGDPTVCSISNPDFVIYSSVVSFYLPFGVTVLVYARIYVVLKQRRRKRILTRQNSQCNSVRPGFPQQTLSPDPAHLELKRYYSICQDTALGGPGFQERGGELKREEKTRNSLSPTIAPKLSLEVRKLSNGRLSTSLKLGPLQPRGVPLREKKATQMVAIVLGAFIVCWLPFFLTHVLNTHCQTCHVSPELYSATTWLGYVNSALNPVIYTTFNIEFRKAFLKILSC
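Cells expressing the human receptor were seeded at 1500 cells/well, incubated overnight at 37 degrees C in 5% CO2, then exposed to library compounds with dopamine controls for 90 minutes at 37 degrees C before luminescent detection.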
TDP1 cell CPT = growth inhibition of DT40 Tdp1-/-;hTDP1 cells with camptothecin (screen for TDP1 inhibitors); chicken DT40 Tdp1-/-;hTDP1 cells + 20 nM CPT, ATP luminescence, 48 h; Potency, µM (doses to about 46.2 µM), hits mostly inhibitors; hit rate 12% among 420,000; also: nearly all actives have a fitted effect of over 55% in size
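Cell growth measured by CellTiter-Glo luminescence after a minimum 48 h, 37 C compound exposure with 20 nM CPT in Tdp1-knockout DT40 cells stably expressing hTDP1, seeded 400/well; qHTS titration format.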
D3 ag = activates the human D3 dopamine receptor; P35462; D3R DiscoveRx beta-arrestin cells, luminescence, 90 min; max activation, %; hit rate 0.58% among 410,000; in the data active = max activation above about 30%
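Agonist-mode cell screen: cells plated at 1500/well and incubated overnight at 37 °C, then exposed to library compounds for 90 min at 37 °C. Detection reagent was added for 30–60 min at room temperature, and luminescence was read.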
IL-1B inflam inh = blocks inflammasome-driven IL-1 beta release; THP-1 LPS/ATP IL-1B secretion, AlphaLISA, 16 h; stronger effect = lower value; activity change, % at 57.5 µM; hit rate 4.7% among 360,000; AID 743279; in the data active = activity change below about -50%; inconclusive = mostly about -30% to -49%
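Secreted IL-1B measured by AlphaLISA bead assay after 16 h compound exposure of THP-1 cells; compounds (final up to 57.5 uM) added 1 h before LPS (250 ng/mL) and ATP (1.25 mM) stimulation; lower signal means less secretion.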
A number is an active result. Most compounds without a hit are left out; they make up all but 21% or so of the library. Unless noted, calls follow the shape of the dose curve; as a rule, active = well fitted inhibition curve with a large enough effect; inconclusive = small, poorly fitted or top-dose-only effect; inactive = flat fitted curve, though single readings scatter.

`COC(=O)c1ccc(C)c(NC(=O)CCn2[nH]c(=O)ccc2=O)c1` gave DT40 TDP1 no CPT inactive, D3 antag inactive, TDP1 cell CPT inactive, D3 ag inactive and IL-1B inflam inh inactive.
For Clc1ccccc1-c1nc(NCCN2CCOCC2)c2ccccc2n1 the results were DT40 TDP1 no CPT inactive and TDP1 cell CPT inconclusive.
Screening CC(=O)N(C)N1c2ccccc2CCc2ccccc21 returned DT40 TDP1 no CPT 15µM, D3 antag inactive, TDP1 cell CPT inconclusive, D3 ag inactive and IL-1B inflam inh inactive.
`O=C(COC(=O)c1nc(Cl)c(Cl)c(Cl)c1Cl)NCc1ccccc1` gave DT40 TDP1 no CPT inactive, ClpP mod inactive, D3 antag inconclusive, TDP1 cell CPT inconclusive, D3 ag inactive and IL-1B inflam inh -89.
Screening COC(=O)c1ccc(NC(=O)CN2CCN(CCO)CC2)cc1 returned DT40 TDP1 no CPT inactive, D3 antag inactive, TDP1 cell CPT inactive, D3 ag inactive and IL-1B inflam inh inactive.
For COc1ccccc1CN1C[C@@H]2C[C@@H](c3ccccc3OC)N3CCC[C@@]23C1=O the results were DT40 TDP1 no CPT inconclusive, ClpP mod inactive, D3 antag inactive, TDP1 cell CPT 16µM, D3 ag inactive and IL-1B inflam inh inactive.
For Cc1cccc(C(=O)NCC(=O)NC(C)c2ccc(-n3ccnc3)cc2)c1 (stereo unspecified) the results were DT40 TDP1 no CPT inactive, ClpP mod inactive, D3 antag inactive, TDP1 cell CPT inactive, D3 ag inactive and IL-1B inflam inh inactive.
For COc1ccc(C)cc1NC(=O)CSc1nc2ccccc2nc1N1CC(C)OC(C)C1 (stereo unspecified) the results were DT40 TDP1 no CPT 26µM, ClpP mod inactive, D3 antag inactive, TDP1 cell CPT 23µM, D3 ag inactive and IL-1B inflam inh inactive.
CCc1ccccc1NC(=O)N[C@H](C(=O)O)C(C)CC (stereo partly specified) was read as DT40 TDP1 no CPT 15µM, ClpP mod inactive, D3 antag inactive, TDP1 cell CPT inconclusive, D3 ag inactive and IL-1B inflam inh inactive.
For O=C(Nc1ccc(Oc2ccccc2)nc1)C1CCN(Cc2cccc(F)c2)CC1 the results were DT40 TDP1 no CPT inconclusive, ClpP mod inactive, D3 antag inactive, TDP1 cell CPT inactive, D3 ag inactive and IL-1B inflam inh inactive.
Cc1cccc(CCN(C(=O)Cc2cccs2)C(C(=O)NC2CCCCC2)c2cccnc2)c1 (stereo unspecified) was read as DT40 TDP1 no CPT inconclusive, ClpP mod inactive, D3 antag inactive, TDP1 cell CPT 5.8µM, D3 ag inactive and IL-1B inflam inh inconclusive.
Screening CCCNC(=O)NC(=O)CN1C(=O)NC(C)(c2ccc3ccccc3c2)C1=O (stereo unspecified) returned DT40 TDP1 no CPT inactive, ClpP mod inactive, D3 antag inactive, TDP1 cell CPT inactive, D3 ag 34.5 and IL-1B inflam inh inactive.
Screening COc1ccc(NC(=O)CSc2nnc(Cc3ccccc3)c(=O)n2N)cc1OC returned DT40 TDP1 no CPT inactive, D3 antag inactive, TDP1 cell CPT inactive, D3 ag inactive and IL-1B inflam inh inactive.
`O=C(OCC1OC2C(Oc3nc(=O)ccn32)C1O)c1ccccc1` (stereo unspecified) gave DT40 TDP1 no CPT inactive, ClpP mod inactive, D3 antag inactive, TDP1 cell CPT inactive, D3 ag inactive and IL-1B inflam inh inactive.
COc1cccc(OC)c1CN1CCC2(CCC(CNC(=O)c3ccccc3)O2)CC1 (stereo unspecified) was read as DT40 TDP1 no CPT inactive and TDP1 cell CPT inactive.
`CCOc1ccc(NS(=O)(=O)c2ccc(C(=O)N3CCN(c4ncccn4)CC3)cc2)cc1` gave DT40 TDP1 no CPT 8.2µM, D3 antag inactive, TDP1 cell CPT 9.2µM, D3 ag inactive and IL-1B inflam inh inactive.
Screening CCOC(=O)c1c(S(=O)(=O)N2CCCC(C(=O)Nc3ccc(C)cc3C)C2)c(C)n(CC)c1C (stereo unspecified) returned DT40 TDP1 no CPT inconclusive, ClpP mod inactive, TDP1 cell CPT inconclusive and D3 ag inactive.
For Cc1cc(C)cc(NC(=O)CN2CCN(c3ccccn3)CC2)c1 the results were DT40 TDP1 no CPT inactive, ClpP mod inactive, D3 antag inactive, TDP1 cell CPT inactive, D3 ag inactive and IL-1B inflam inh inactive.
`CCC(=O)N1CCc2cc(Br)cc(S(=O)(=O)N3CCCC(C(=O)Nc4cc(C)ccc4OC)C3)c21` (stereo unspecified) gave DT40 TDP1 no CPT inconclusive, ClpP mod inactive, TDP1 cell CPT inactive and D3 ag inactive.
`CC(C)C[C@@H](CN1CCC[C@@H]1CN1C(=O)C(=O)NC[C@@H]1Cc1ccccc1)N1C[C@H](Cc2ccccc2)N(CC2CCCCC2)C(=O)C1=O` gave DT40 TDP1 no CPT 16µM, ClpP mod inactive, D3 antag inactive, TDP1 cell CPT inconclusive, D3 ag inactive and IL-1B inflam inh inconclusive.
Screening O=C(Nc1ccc2nc(-c3cccnc3)[nH]c2c1)C1CCCCC1 returned DT40 TDP1 no CPT 15µM, ClpP mod inactive, D3 antag inactive, TDP1 cell CPT inconclusive, D3 ag inactive and IL-1B inflam inh inactive.
Screening CN(c1ccccc1C(=O)Nc1cccc(Cl)c1Cl)S(C)(=O)=O returned DT40 TDP1 no CPT inactive, ClpP mod inactive, D3 antag -57.2, TDP1 cell CPT inactive, D3 ag inactive and IL-1B inflam inh inactive.
Screening CCCCc1cc(=O)oc2cc(C)cc(OC(C)C(=O)NCc3ccncc3)c12 (stereo unspecified) returned DT40 TDP1 no CPT inactive, ClpP mod inactive, D3 antag inactive, TDP1 cell CPT inconclusive, D3 ag inactive and IL-1B inflam inh inconclusive.
Screening c1ccc(Nc2ccc3c4c(cccc24)CC3)cc1 returned DT40 TDP1 no CPT inactive, ClpP mod 11µM, D3 antag inactive, TDP1 cell CPT inactive, D3 ag inactive and IL-1B inflam inh inactive.
Screening CCN(CC(=O)NCc1ccc(Cl)cc1)C(=O)c1cccc(S(=O)(=O)Nc2ccc(OC)cc2)c1 returned DT40 TDP1 no CPT 10µM, ClpP mod inactive, D3 antag inactive, TDP1 cell CPT inconclusive, D3 ag inactive and IL-1B inflam inh inactive.
`O=S1(=O)c2c(F)cccc2OC(COCc2ccccc2)CN1C1CCCC1` (stereo unspecified) gave DT40 TDP1 no CPT 21µM, ClpP mod inactive, D3 antag inactive, TDP1 cell CPT inconclusive, D3 ag inactive and IL-1B inflam inh inactive.
